Compound activity from PubChem BioAssay.
This is a sample that favours compounds with a hit; in the whole collection about 12% have one here.
PLK1 PBD inh = blocks phosphopeptide binding to human PLK1 polo-box domain; Potency, µM, for inactives: max response, negative = inhibition, hits mostly inhibitors; Plk1 PBD binding of FITC phosphopeptide, fluorescence polarization; AID 720504; hit rate 2.8% among 360,000; P53350; note: potency is the fitted concentration of half-maximal effect; series mostly up to about 57 µM; % is set by controls: 0 for no effect and ±100 for the full control effect; nearly all actives have a fitted effect of over 65% in size
PI5P4K alpha inh = inhibitors of human PI5P4K alpha; AID 652105; max response, %; PI5P4Kalpha enzyme, ADP-Glo luminescence, 60 min; active compounds read low; hit rate 1.2% among 330,000; active = max response of -50% or lower; inconclusive = between -30% and -50%; inactive = -30% or higher; note: value at the top dose of about 77 µM; % is set by controls: 0 for no effect and ±100 for the full control effect
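Controls without substrate or without enzyme flank wells where PI5P4Kalpha converts substrate using 5 microM ATP (final). Incubation lasts 60 minutes at room temperature; ADP formed is read by ADP-Glo luminescence.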
HP1b chromo inh = blocks HP1-beta chromodomain binding to methylated histone tails | P83916 | AlphaScreen HP1-beta / biotin-H3K9me3 peptide binding | Potency, µM (highest dose often 114 µM), without a hit: top-dose activity change, negative = inhibition, usual class: inhibitors | hit rate 0.56% among 390,000 | AID 540317; note: potency is the fitted concentration of half-maximal effect; nearly all actives have a fitted effect of over 70% in size
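HP1-beta protein (50 nM final) preincubated 30 min at room temperature with biotinylated H3(1-18)K9me3 peptide (50 nM) in PBS pH 7.4, 0.01% Tween-20, then compound added for 30 min. AlphaScreen streptavidin donor/nickel chelate acceptor beads (10 ug/mL final), 30 min dark, luminescence read.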
JMJD2A Tudor = JMJD2A Tudor domain (human) inhibition; O75164; hit rate 4.4% among 390,000; Potency, µM (series often up to 114 µM), without a hit: top-dose activity change, negative = inhibition, usual class: inhibitors; AlphaScreen JMJD2A-Tudor / H3K4me3 peptide binding; AID 504339; note: potency is the fitted concentration of half-maximal effect; % is set by controls: 0 for no effect and ±100 for the full control effect; nearly all actives have a fitted effect of over 50% in size
BAZ2B block = blocks human BAZ2B | Q9UIF8 | AlphaScreen BAZ2B-H3K14Ac peptide displacement | Potency, µM (titrated, usually from 114 µM), for inactives: at the highest dose activity change, negative = inhibition, actives largely listed as inhibitors | hit rate 4.4% among 360,000 | AID 504333; note: potency is the fitted concentration of half-maximal effect; % is set by controls: 0 for no effect and ±100 for the full control effect; nearly all actives have a fitted effect of over 60% in size
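Multi-concentration screen (max 110 uM) measuring displacement of acetylated histone H3 peptide from BAZ2B by AlphaScreen, using 50 nM protein, 50 nM peptide and 10 ug/mL streptavidin donor plus Ni-chelate acceptor beads.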
G9a inh = G9a (human) methyltransferase inhibition | Q96KQ7 | G9a H3K9 monomethylation, AlphaScreen, 2 h | Potency, µM (highest dose often 102 µM), for inactives: top-dose activity, negative = inhibition, actives largely listed as inhibitors | hit rate 8.8% among 350,000; note: potency is the fitted concentration of half-maximal effect; % is set by controls: 0 for no effect and ±100 for the full control effect; nearly all actives have a fitted effect of over 75% in size
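Enzyme 20 nM + cpd, 15 min RT; add b-H3K9 pep 500 nM / SAM 20 uM; 2 h RT; anti-H3K9me1 Ab 0.5 ug/mL + SA donor / anti-rabbit acceptor beads 20 ug/mL each, 10 min; AlphaScreen read.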
12-hLO cuvette = confirmation of human 12-lipoxygenase inhibitors, 8HQ series round 1 | purified 12-hLO, cuvette UV 234 nm product formation | AID 2163 | Potency, µM, most hits filed as inhibitors | shares compounds with BAZ2B block | hit rate 60% among 35;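 active = compounds that slowed 12-hLO product formation enough to yield a measured IC50 potency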
KDM4E inh = JMJD2E demethylase inhibition by 8HQ compounds; JMJD2E demethylase, FDH-coupled NADH fluorescence (FDH is formaldehyde dehydrogenase); Potency, µM (top dose mostly 57 µM), inactives show at the top dose activity, negative = inhibition, most hits filed as inhibitors; shares compounds with BAZ2B block; hit rate 89% among 130
ME-1 growth = reduces ME-1 leukemia cell proliferation. Potency, µM (doses to about 56.1 µM), inactives show at the top dose activity change, negative = inhibition, actives largely listed as inhibitors. hit rate 20% among 140. shares compounds with BAZ2B block. ME-1 cell proliferation, ATP luminescence, 48 h
* marks the source's active call; other numbers are inactive results; ? = inconclusive; / = no result given; ! = a repeat was not active; [ ] = another dose, or the depositor's remark. Unless noted, calls come from the whole dose curve; as a rule, active = well fitted curve in the direction sought with a large enough effect; inconclusive = small, poorly fitted or top-dose-only effect, or another doubt; inactive = no such curve, though single readings can be large; an effect the other way counts as inactive or inconclusive.

SMILES	PLK1 PBD inh	PI5P4K alpha inh	HP1b chromo inh	JMJD2A Tudor	BAZ2B block	G9a inh	ME-1 growth	others
COc1ccc(NC(=O)CN(C)C(=O)c2ccc(=O)[nH]c2)cc1	8.7%	0.7	22.2%	3.5%	-15.1%	-2.8%	/
CC(=O)OC1=C(C#N)Cn2ccc3cccc1c32	/	/	/	/	-11.6%	11.2µM*	/
COc1cc(/C=N\NC(=O)CNC(=O)C(c2ccccc2)c2ccccc2)ccc1O	-5.7%	2.9	0.2%	-17.9%	-23.7%	6.6%	/
CC(=O)SC1CC2=CC(=O)CC[C@]2(C)C2CC[C@@]3(C)C(CC[C@@]34CCC(=O)O4)C12 (some centres not stated)	/	/	/	/	/	27.1%[59 µM]	/
CCCCCCCSc1nnc(N)s1	5.6%	2.8	35.2%	-17.1%	0.5%	37.1%	/
Cc1cccc(C)c1NC(=S)N(CCN(C)C)C(C)c1ccccn1 (configuration not stated)	1.8%	-0.4	8.6%	-21.4%	/	-15.5%	-11.3%[25.6 µM]
O=C(O)C1=CC(=C(c2ccc(O)c(C(=O)O)c2)c2ccc(O)c(C(=O)O)c2)C=CC1=O	/	/	/	/	1.12µM*	1.12µM*	-12.6%
O/N=C1\CCCc2c1nc(-c1ccccc1F)n2O	2.7%	-1.7	-2.4%	31.6µM*	50.1µM*	22.4µM*	/
Cc1ccc(C)c(NC(=S)N(CCN(C)C)C(C)c2ccccn2)c1 (configuration not stated)	3.2%	-5.8	33.3%	-6.3%	/	-4.4%	-3.7%[25.6 µM]
NCC(=O)Nc1ccc(Cl)cc1C(=O)c1ccc[nH]1	1.2%	9.6	37.8%	-12.0%	?	25.1µM*	4.86µM*
CCOC(=O)c1[nH]c2ccccc2c1NC(=O)c1ccccc1OCC	/	/	26.6%	-33.1%	-11.4%	-33.1%[59 µM]	/
CCC(=O)NC(c1cccs1)c1cc(Br)c2cccnc2c1O (configuration not stated)	/	/	/	/	70.8µM*	-34.2%[12.7 µM]	/	12-hLO cuvette=14µM*;KDM4E inh=20.4µM*
CCOCCCNc1nc(=S)[nH]c2cc(OC)c(OC)cc12	-11.3%	1.5	24.6%	?	?	35.5µM*	/
CCOc1ccc(CC(=O)NCC(c2cccs2)S(=O)(=O)c2ccc(F)c(C)c2)cc1 (configuration not stated)	/	/	36.6%	-12.6%	-0.9%	2.8%[12.7 µM]	/
O=C(CSc1ccc(-c2ccccn2)nn1)NCc1ccccc1	-10.5%	1.5	2.3%	?	17.8µM*	27.0%	-18.4%
CC(C)NNC(=O)c1ccncc1	-6.5%	-0.6	41.1%	-15.2%	-0.2%	11.2µM*!	7.7%
O=C(Nc1ccc2c(c1)OCO2)c1ccc2c(c1)OCO2	4.2%	-1.0	12.2%	-16.2%	-24.3%	?	/
CCCCNC(=O)c1cc2cccc([N+](=O)[O-])c2[nH]1	-13.5%	-2.9	16.5%	-26.8%	?	50.1µM*	/
CCOc1ccc2nc(N/C(N)=N/C(=S)Nc3ccc(C)c(C)c3)nc(C)c2c1	-3.5%	7.2	31.9%	-19.9%	-8.5%	13.4%	/
CCCCCCCCCCCCCCCCCCOC[C@H](COP(=O)([O-])OCC[N+](C)(C)C)OC	/	/	/	/	/	4.9%[12.7 µM]	15.5%
CC(C)c1ccc(S(=O)(=O)c2cn(Cc3ccc(F)cc3)c3cc4c(cc3c2=O)OCO4)cc1	/	/	/	/	7.1%	-9.8%[59 µM]	/
NC(=S)Nc1ccc(F)c(F)c1F	0.1%	-1.9	60.4%	-3.3%	-23.0%	-5.0%	/
NC(=O)N(CCC(=O)O)c1ccccc1	-6.8%	-1.5	15.5%	8.9%[57.1 µM]	50.1µM*	?	-11.6%[25.6 µM]
CCN(C(=O)CSc1nc2ccccc2n1CC(C)C)c1c(N)n(Cc2ccccc2)c(=O)[nH]c1=O	-9.7%	-0.1	52.6%	-12.5%	/	/	/
O=[N+]([O-])c1c(C(Cl)Cl)nn(-c2ccccc2)c1N1CCCC1	-5.7%	/	?	25.1µM*	12.6µM*	?	-8.7%[25.6 µM]
SMILES	PLK1 PBD inh	PI5P4K alpha inh	HP1b chromo inh	JMJD2A Tudor	BAZ2B block	G9a inh	ME-1 growth	others
COCCN(Cc1ccco1)C(=O)C1CCCN(c2ncnc3c2nc2n3CCCCC2)C1 (configuration not stated)	3.7%	4.0	20.3%	-8.3%	-31.7%	-4.0%	/
CCC1=NN(C(=O)c2ccccc2O)C(O)(c2ccccc2)C1 (configuration not stated)	-14.2%	3.0	13.0%	7.08µM*	50.1µM*	3.4%	/
C[C@@H]1ON(C)[C@H]2C[C@H]3c4[nH]c5ccccc5c4CCN3C(=O)[C@@H]12	0.9%	4.6	/	/	/	/	/
CC(c1ccccn1)N(CCN(C)C)C(=S)Nc1cccc(F)c1 (configuration not stated)	-9.8%	/	13.8%	-8.6%	?	-9.7%[12.7 µM]	-4.1%[25.6 µM]
COc1ccc(-c2nnc(SCC(=O)NCCc3ccccc3)nc2-c2ccc(OC)cc2)cc1	/	/	53.7%	-8.3%	-11.9%	3.8%[59 µM]	/
Oc1csc(Cc2nc(-c3ccccc3F)cs2)n1	-12.1%	-13.0	43.4%	-21.7%	-3.0%	?	0.9%[25.6 µM]
CCCCCCOc1ccc(/C=C/C(=O)Nc2sc3c(c2C(=O)OC)CCC3)cc1OC	/	/	22.6%	-4.2%	0.3%	-56.8%[59 µM]	/
CCCN1CNc2c(c(=O)[nH]c(=S)n2CCc2cc(Cl)ccc2Cl)C1	/	/	42.4%	-10.9%	/	/	/
CCC1=NNc2cccc3c(OC)ccc1c23	/	/	/	/	28.2µM*	25.1µM*	/
CCCC(=O)NC(c1cccs1)c1cc([N+](=O)[O-])c2cccnc2c1O (configuration not stated)	-16.9%	?	-6.6%	14.1µM*	7.94µM*	?	?
O=C(Nc1nc(-c2cc(Cl)sc2Cl)cs1)c1ccc(Br)s1	-2.1%	-2.9	18.4%	0.0%	-2.8%	7.7%[59 µM]	/
C#Cc1ccc(NC(=O)C2(C)CCN2C(=O)C2(c3ccccc3)CCCC2)cc1 (configuration not stated)	3.5%	23.0	/	/	/	/	/
CC1CCN(C(=O)c2ccc(S(=O)(=O)N3CCOCC3)cc2)CC1	-2.0%	12.0	23.0%	-4.9%	8.0%	7.9%	/
COc1ccc(N(CC(=O)N2CCCCCC2)S(C)(=O)=O)cc1Cl	-4.2%	-0.9	32.2%	-14.1%	22.8%	/	/
CC1(C)C(=O)N(CCN2CCC(C(=O)c3ccc(F)cc3)CC2)c2ccccc21	1.6%	3.5	57.5%	-11.5%	2.0%	20µM*!	/
COc1ccc(-c2csc3nc(-c4cccnc4)nc(N4CCC(C(N)=O)CC4)c23)cc1OC	?	-19.9	4.4%	-29.1%	-32.3%	?	/
O=C(c1cc(-c2ccncc2)nc2ccccc12)N1CCN(Cc2ccccc2)CC1	-6.0%	-4.6	-6.0%	-29.5%	/	/	/
